The values below come from the supplement of paper PMC9135407.

Values joined by “and” are separate entries in the source; they are usually repeats but may differ in a detail not shown here. Identical values can stand only once. Counter-ions that a name gives are not always drawn. Out of some 5,800 compounds screened, about 620 (11%) showed activity. Only a selection was taken, and actives are over-represented in it overall. Values without a mark were called inactive.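 Rule for the calls: active = score above a cut-off or among the top three wells of a plate; in these data no inactive exceeds 0.85.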

In this assay the test system is primary human hepatic stellate cells (donor 1). The assay can be described thus: scaled lipid accumulation score (0 = DMSO-like, 1 = nortriptyline-like); higher = stronger HSC inactivation (lipid re-accumulation), active = hit call of the paper. The note with it: 48 h.
The mark [1] stands for this setting: library stock concentration: 3.33 mM.
Setting [2] is: library stock concentration: 10 mM.
Where [3] appears, read: library stock concentration: 1 mM.
[4] abbreviates: library stock concentration: 80 uM.
The mark [5] stands for this setting: library stock concentration: 400 uM.
The mark [6] stands for this setting: library stock concentration: 2 mM.
Setting [7] is: library stock concentration: 100 uM.

In the case of `CCN1C(=CC(C)=O)Sc2ccc(OC)cc21`, the “scaled lipid accumulation score” value is no more than -0.009 under setting [1] and no more than 0 under setting [2].

As to `CCCCCCCCCCC(C)(C)C(=O)Nc1c(OC)cc(OC)cc1OC`, the “scaled lipid accumulation score” value under setting [2] is 0.164 and ≤ -0.001.

As for `CC/C=C/C/C=C/C/C=C/C/C=C/CCCCC(=O)OC` [Stearidonic Acid methyl ester], the “scaled lipid accumulation score” value under setting [3] is 0.048.

Take `O=C(c1cn(Cc2cncn2Cc2ccc(Br)cc2)cc1-c1cccc2ccccc12)N1CCOCC1`: the “scaled lipid accumulation score” value reads like this: under setting [1], no more than -0.003; under setting [2], 0.723.

Take `CNCc1ccc(-c2[nH]c3cc(F)cc4c3c2CCNC4=O)cc1`: the “scaled lipid accumulation score” value under setting [1] is 0.213.

Consider `CNCc1ccc(-c2[nH]c3cc(F)cc4c3c2CCNC4=O)cc1` [Rucaparib], for which the “scaled lipid accumulation score” value was no more than 0 under setting [4], no more than 0 under setting [5] and 0.588 under setting [6].

For the compound `CNCc1ccc(-c2[nH]c3cc(F)cc4c3c2CCNC4=O)cc1.O=P(O)(O)O` [Rucaparib], the “scaled lipid accumulation score” value under setting [2] is 1.12 (active).

On to `CNCc1ccc(-c2[nH]c3cc(F)cc4c3c2CCNC4=O)cc1.O=P(O)(O)O`, for which the “scaled lipid accumulation score” value under setting [2] is 1.47 (active).

`CCCCCCCCCCCCCCCCCCCCCCC(=O)OCC` [Ethyl Tricosanoate]: the “scaled lipid accumulation score” value under setting [3] is no more than 0.

On to `CCCCCCCCCSCCCCCCCC(=O)O` [9-Thiastearic Acid], for which the “scaled lipid accumulation score” value under setting [3] was 0.031.

`CN1CCc2nc(C(=O)N[C@@H]3C[C@@H](C(=O)N(C)C)CC[C@@H]3NC(=O)C(=O)Nc3ccc(Cl)cn3)sc2C1` [Edoxaban]: the “scaled lipid accumulation score” value was no more than -0.009 under setting [1] and 0.008 under setting [2].

Take `CC(=O)N[C@@H](Cc1c[nH]c2ccccc12)C(=O)O` [Acetyltryptophan]: the “scaled lipid accumulation score” value under setting [2] is no more than 0.

For the compound `COc1cc(C(O)C(=O)O)ccc1O` (centres undefined), under setting [2], the “scaled lipid accumulation score” value is no more than -0.036.

As for `c1nc(CC2CCNCC2)c[nH]1` [Immepip dihydrobromide], under setting [2], the “scaled lipid accumulation score” value was 0.011.

Turning to `CC/C=C/C[C@H](O)/C=C/[C@H]1[C@H](O)CC(=O)[C@@H]1C/C=C\CCCC(=O)O` [17-trans Prostaglandin E3], the “scaled lipid accumulation score” value under setting [3] was no more than 0.

As to `Cc1c[nH]c(-c2cnc(NCCNc3ccc(C#N)cn3)nc2-c2ccc(Cl)cc2Cl)n1.Cl`, the “scaled lipid accumulation score” value under setting [2] is 1.08 (active).

As to `Cc1cnc(-c2cnc(NCCNc3ccc(C#N)cn3)nc2-c2ccc(Cl)cc2Cl)[nH]1`, the “scaled lipid accumulation score” value by setting is: under setting [4], 0.041; under setting [5], 0.005; under setting [6], 0.182; under setting [1], 0.229; under setting [2], 0.814.

On to `CCCCC[C@H](O)/C=C/[C@H]1C(=O)C[C@H](O)[C@@H]1C/C=C\CCCC(=O)NC(CO)CO` [Prostaglandin D2 serinol amide], for which the “scaled lipid accumulation score” value under setting [3] was no more than 0.

As to `CCCCC/C=C\C/C=C\C/C=C\CC1OC1CCCC(=O)O` (centres undefined) [5,6-Epoxyeicosatrienoic acid], the “scaled lipid accumulation score” value under setting [7] was no more than -0.021.

As for `CC[C@@H]([C@H](C)O)n1ncn(-c2ccc(N3CCN(c4ccc(OC[C@@H]5CO[C@@](Cn6cncn6)(c6ccc(F)cc6F)C5)cc4)CC3)cc2)c1=O` [Posaconazole] [listing 1 of 2 here], the “scaled lipid accumulation score” value under setting [1] was 0.134.

As to `CC[C@@H]([C@H](C)O)n1ncn(-c2ccc(N3CCN(c4ccc(OC[C@@H]5CO[C@@](Cn6cncn6)(c6ccc(F)cc6F)C5)cc4)CC3)cc2)c1=O` [Posaconazole] [listing 2 of 2 here], under setting [2], the “scaled lipid accumulation score” value is 0.869 (active).

Consider `CCC(C)n1ncn(-c2ccc(N3CCN(c4ccc(OCC5COC(Cn6cncn6)(c6ccc(Cl)cc6Cl)O5)cc4)CC3)cc2)c1=O` (centres undefined) [Itraconazole], for which the “scaled lipid accumulation score” value by setting is: (library stock concentration: 2.8 mM) no more than 0; under setting [1], 0.492; under setting [2], 0.522.

With `Cc1cc(C)c(N(Cc2ccccc2)S(=O)(=O)c2ccc(OCCNC(=O)c3cc4ccccc4o3)cc2)c(C(=O)NO)c1`, under setting [2], the “scaled lipid accumulation score” value is no more than -0.001.

As for `COc1ccc(C(=O)NCc2ccc(OCCN(C)C)cc2)cc1OC`, under setting [2], the “scaled lipid accumulation score” value is 0.061 and 0.313.

Consider `CN(C)Cc1c(C(=O)NCCOc2ccc(C(=O)NO)cc2)oc2ccccc12`, for which the “scaled lipid accumulation score” value was 0.855 (active) under setting [1] and 1.01 (active) under setting [2].

With `CC(/C=C1\SC(=S)N(CC(=O)O)C1=O)=C\c1ccccc1` [Epalrestat], the “scaled lipid accumulation score” value reads like this: under setting [1], no more than 0; under setting [2], no more than 0.

With `O=C(O)CCCC=CCC1C2CCC(O2)C1CNNC(=O)Nc1ccccc1` (centres undefined), under setting [3], the “scaled lipid accumulation score” value was ≤ 0 and ≤ -0.021.

Regarding `O=C(O)[C@]1(O)C[C@@H](O)[C@@H](O)[C@H](O)C1` [Quinic acid], the “scaled lipid accumulation score” value is no more than 0.

As for `Cc1c(C(=O)c2ccccc2)c(N)c(-c2ccccc2)n1Cc1ccc(Cl)cc1`, the “scaled lipid accumulation score” value under setting [3] was no more than 0.

`CCCCCCCCCCCCCCCCCCOC[C@H](COP(=O)([O-])OCC[N+](C)(C)C)OC(C)=O`: under setting [3], the “scaled lipid accumulation score” value was ≤ 0 and ≤ -0.021.

In the case of `CC(=O)Nc1nc(C)c(-c2ccc(Cl)c(S(=O)(=O)NCCO)c2)s1`, the “scaled lipid accumulation score” value under setting [4] is no more than -0.016; the “scaled lipid accumulation score” value under setting [5] was no more than -0.016; the “scaled lipid accumulation score” value under setting [6] is no more than -0.016; the “scaled lipid accumulation score” value under setting [1] is no more than 0; the “scaled lipid accumulation score” value under setting [2] was ≤ 0 and ≤ -0.016.

Turning to `O=c1oc2c(O)c(O)cc3c(=O)oc4c(O)c(O)cc1c4c23` [Ellagic acid], the “scaled lipid accumulation score” value by setting is: under setting [4], no more than 0; under setting [5], no more than 0; under setting [6], no more than 0; under setting [2], no more than 0.

Take `CN(C)c1ccc(-c2nc3c(N4CCN(CC(=O)Nc5nccs5)CC4)c(Cl)cnc3[nH]2)cc1`: the “scaled lipid accumulation score” value under setting [1] was 0.858 (active) and the “scaled lipid accumulation score” value under setting [2] was 0.949 (active).

With `O=C(c1cccc(Cl)c1F)N1CCN(Cc2cccc(Nc3nccs3)n2)CC1`, the “scaled lipid accumulation score” value is no more than 0 under setting [1] and 0.453 under setting [2].

Consider `CCCCC/C=C/C=C1/C(=O)C=C[C@@H]1C/C=C\CCCC(=O)O` [15-deoxy-.DELTA.12,14-Prostaglandin J2], for which, under setting [3], the “scaled lipid accumulation score” value is no more than 0.

As for `CSc1ccc(C(=O)c2[nH]c(=O)[nH]c2C)cc1` [Enoximone], under setting [2], the “scaled lipid accumulation score” value was 0.125.

In the case of `Cc1cc(NC2CCCCC2)nc(-n2nc(C)cc2C)n1`, the “scaled lipid accumulation score” value under setting [2] is no more than -0.03.

Consider `COc1c(C)cnc(Cn2cnc3c(Cl)nc(N)nc32)c1C` [listing 1 of 2 here], for which, under setting [1], the “scaled lipid accumulation score” value was 0.885 (active).

With `COc1c(C)cnc(Cn2cnc3c(Cl)nc(N)nc32)c1C` [listing 2 of 2 here], the “scaled lipid accumulation score” value under setting [2] is 0.768.

As to `COc1ccc2[nH]c([S+]([O-])Cc3ncc(C)c(OC)c3C)nc2n1` (centres undefined) [Tenatoprazole], the “scaled lipid accumulation score” value (library stock concentration: 5.8 mM) was 0.081.

In the case of `N#CC(=Cc1cc(Cl)cc(Cl)c1)c1cccnc1`, the “scaled lipid accumulation score” value (library stock concentration: 18.2 mM) was 0.033.

Regarding `CN(C[C@@H]1COCCO1)S(=O)(=O)Nc1ccc2ccc3ncc(-c4cnn(C)c4)cc3c(=O)c2c1`, the “scaled lipid accumulation score” value is, setting by setting: under setting [1], no more than 0; under setting [2], no more than 0.

As to `O.O.O.O.O.O.O.O.O.O.O.O.O.O.O.O.O=S(=O)([O][Al])OC[C@H]1O[C@@](COS(=O)(=O)[O][Al])(O[C@H]2O[C@H](COS(=O)(=O)[O][Al])[C@@H](OS(=O)(=O)[O][Al])[C@H](OS(=O)(=O)[O][Al])[C@H]2OS(=O)(=O)[O][Al])[C@@H](OS(=O)(=O)[O][Al])[C@@H]1OS(=O)(=O)[O][Al]` [Sucralfate sodium (10% w/v in dmso)], the “scaled lipid accumulation score” value (library stock concentration: 900 uM) is no more than 0.

As to `COc1ccc2[nH]c(I)c(CCNC(C)=O)c2c1` [2-Iodomelatonin], the “scaled lipid accumulation score” value under setting [2] was 0.011.

In the case of `COc1ccc2c(c1)c(C1=C(c3c[nH]c4ccccc34)C(=O)NC1=O)cn2CCCN(C)C`, the “scaled lipid accumulation score” value by setting is: under setting [3], 0.018; under setting [1], 0.054 and ≤ 0; under setting [2], 0.706.

For the compound `CN(C)CCCn1cc(C2=C(c3c[nH]c4ccccc34)C(=O)NC2=O)c2ccccc21` [Bisindolylmaleimide I], the “scaled lipid accumulation score” value under setting [1] is 0.663.

With `CN(C)CCCn1cc(C2=C(c3c[nH]c4ccccc34)C(=O)NC2=O)c2ccccc21` [listing 1 of 2 here], the “scaled lipid accumulation score” value runs as follows: under setting [1], 0.071; under setting [2], 0.777; (library stock concentration: 12.1 mM) 0.519.

Turning to `CN(C)CCCn1cc(C2=C(c3c[nH]c4ccccc34)C(=O)NC2=O)c2ccccc21` [listing 2 of 2 here], the “scaled lipid accumulation score” value under setting [2] was 1.04 (active).

For `CCCCC[C@H](O)/C=C/C=C\C/C=C\C/C=C\CCCC(=O)O`, the “scaled lipid accumulation score” value under setting [7] is no more than -0.02.

For `COc1nc(C)cnc1NS(=O)(=O)c1cccnc1-c1ccc(-c2nnco2)cc1` [Zibotentan (ZD4054)], the “scaled lipid accumulation score” value under setting [1] is no more than 0 and the “scaled lipid accumulation score” value under setting [2] was no more than 0.

On to `OCC(O)C(O)CO` (centres undefined) [Erythritol], for which the “scaled lipid accumulation score” value runs as follows: under setting [1], no more than 0; under setting [2], no more than -0.001.

As for `CNCCCN1c2ccccc2CCc2ccccc21` [Desipramine hydrochloride], the “scaled lipid accumulation score” value reads like this: (library stock concentration: 6.6 mM) 0.471; under setting [2], 0.667.

Take `CNCCCN1c2ccccc2CCc2ccccc21.Cl` [Desipramine hydrochloride] [listing 1 of 2 here]: the “scaled lipid accumulation score” value was 0.887 (active).

Take `CNCCCN1c2ccccc2CCc2ccccc21.Cl` [Desipramine hydrochloride] [listing 2 of 2 here]: the “scaled lipid accumulation score” value under setting [2] was 1.15 (active).

As to `CNCCCN1c2ccccc2CCc2ccccc21.Cl`, under setting [2], the “scaled lipid accumulation score” value is 0.969 (active).

Turning to `CCCCC1CCC(c2nc(-c3ccncc3)no2)CC1` (centres undefined), the “scaled lipid accumulation score” value by setting is: under setting [3], 0.03; under setting [2], no more than -0.001.

For `CC(C)N(C[C@H]1O[C@@H](n2cnc3c(N)ncnc32)[C@H](O)[C@@H]1O)[C@H]1C[C@@H](CCc2nc3cc(C(C)(C)C)ccc3[nH]2)C1`, the “scaled lipid accumulation score” value was no more than 0 under setting [1] and 0.467 under setting [2].

As for `CC(C)OC(=O)OCOP(=O)(CO[C@H](C)Cn1cnc2c(N)ncnc21)OCOC(=O)OC(C)C` [Tenofovir Disoproxil Fumarate], the “scaled lipid accumulation score” value is, setting by setting: under setting [1], no more than 0; under setting [2], no more than 0.

For the compound `CCc1c(Cl)c(O)c(Cl)c(O)c1C(=O)O[C@H]1[C@H](O)[C@H](OC)[C@H](OC/C2=C\C=C\C[C@H](O)/C(C)=C/[C@H](CC)[C@@H](O[C@@H]3OC(C)(C)[C@@H](OC(=O)C(C)C)[C@H](O)[C@@H]3O)/C(C)=C/C(C)=C/C[C@@H]([C@@H](C)O)OC2=O)O[C@@H]1C` [Fidaxomicin], the “scaled lipid accumulation score” value under setting [1] was no more than 0 and the “scaled lipid accumulation score” value under setting [2] was 0.125.

Regarding `COc1ccc(CCN(C)CCCOc2ccc(S(=O)(=O)c3c(C(C)C)c4ccccc4n3C)cc2)cc1OC`, the “scaled lipid accumulation score” value under setting [2] is 0.445.
